For 5 compounds, outcome and AC50 results are on record in PubChem BioAssay (EPA / NIEHS).

Assay [1] can be described thus: ATG_NFI_CIS: Attagene CIS-FACTORIAL HepG2 Assay for human Nuclear Factor I (NFI) (AID 2282989). The note with it: HepG2 cis-regulatory reporter, NFI response element transcription; actives raise or lower the signal. The gist of the method: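 Read-out: reporter mRNA via RT-PCR plus capillary electrophoresis with fluorescence detection. Transiently transfected HepG2 (endogenous TF activity on cis promoters), 24 h compound exposure; gain or loss of signal fitted against DMSO.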

Assay [2] addresses Myc proto-oncogene protein (Homo sapiens) (UniProt P01106). Kind of assay: ATG_Myc_CIS: Attagene CIS-FACTORIAL HepG2 Assay for human Myelocytomatosis (Myc) Proto-Oncogene Transcription Factor (AID 2282990). The note with it: HepG2, Attagene cis-reporter transcription factor activity; actives raise or lower the signal. The gist of the method:
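After 24 h chemical treatment of HepG2 cells carrying multiplexed cis-regulated reporter constructs, reporter transcripts quantified by RT-PCR and capillary electrophoresis of fluorescent fragments. Gain or loss fitted against DMSO baseline.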

Assay [3] can be described thus: ATG_NRF2_ARE_CIS: Attagene CIS-FACTORIAL HepG2 Assay for human Nuclear Factor Erythroid 2 Related Factor 2 (NFR2) response to Antioxidant Response Elements (ARE) (AID 2282992).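 On AC50: reporter mRNA level measured by RT-PCR and capillary electrophoresis fluorescence.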 The note with it: HepG2 Attagene ARE/NRF2 reporter, transcription factor activity; actives raise or lower the signal. The essentials: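 Fluorescence intensity of reporter-specific cDNA fragments, separated by capillary electrophoresis, reflects mRNA induction in transfected HepG2 cells at 24 h. Activity is fitted bidirectionally, DMSO serving as baseline.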

Assay [4] in a line: ATG_Oct_MLP_CIS: Attagene CIS-FACTORIAL HepG2 Assay for human Octamer-Binding Transcription Factor (Oct) (AID 2282993). The note with it: HepG2 Attagene cis-factorial Oct reporter, mRNA; actives raise or lower the signal. The essentials: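 Read-out: reporter mRNA via RT-PCR plus capillary electrophoresis of 6-FAM-labelled fragments. Transiently transfected HepG2, 24 h exposure, endogenous TF activity on cis elements. Gain or loss of signal fitted relative to DMSO.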

Assay [5] has as its target Cellular tumor antigen p53 (Homo sapiens) (UniProt P04637). Description: ATG_p53_CIS: Attagene CIS-FACTORIAL HepG2 Assay for human p53 Transcription Factor (AID 2282994). The note with it: HepG2 p53 cis-element reporter, Attagene mRNA; actives raise or lower the signal. The gist of the method:
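Transiently transfected HepG2 (multiple cis reporter transcription units); exposure 24 h; reporter RNA via RT-PCR, 6-FAM extension, 2 h HpaI digest at 37 C, CE detection; DMSO baseline.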

In assay [6] the target is human Peroxisome Proliferator-activated Receptor alpha (PPARa), PPARA (gene 5465) (UniProt Q07869). Description: ATG_PPARa_TRANS: Attagene TRANS-FACTORIAL HepG2 Assay for human Peroxisome Proliferator-activated Receptor alpha (PPARa) (AID 2283001; active means hit-call score of the fitted dose curve at least 0.9, where 1 is the maximum;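 on AC50: potency for gain of reporter signal over DMSO so agonist or activator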). The gist of the method: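 Reporter transcripts quantified by RT-PCR plus capillary electrophoresis after 24 h treatment, fitted upward relative to DMSO. Cells: human HepG2 transiently carrying multiple GAL4-UAS reporter units driven by NR-Gal4 chimeras.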

For assay [7], the target named is Retinoic acid receptor alpha (Homo sapiens) (UniProt P10276). Kind of assay: ATG_RARa_TRANS: Attagene TRANS-FACTORIAL HepG2 Assay for human Retinoic Acid Receptor alpha (RARa) (AID 2283005; active means hit-call score of the fitted dose curve at least 0.9, where 1 is the maximum). The gist of the method: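 Reporter transcripts, measured by RT-PCR with fluorescent labeling and capillary electrophoresis after 24 h dosing, reflect activity of an exogenous human RARa–GAL4 fusion in transiently transfected HepG2. Fitted for increase relative to DMSO.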

Assay [8] has as its target Peroxisome proliferator-activated receptor gamma (Homo sapiens) (UniProt P37231). Kind of assay: ATG_PPARg_TRANS: Attagene TRANS-FACTORIAL HepG2 Assay for human Peroxisome Proliferator-activated Receptor-gamma (PPARg) (AID 2283007; active means hit-call score of the fitted dose curve at least 0.9, where 1 is the maximum). The gist of the method:
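Human hepatoma HepG2, transient MRTU transfection, 24 h treatment. mRNA reporter signal by RT-PCR plus capillary electrophoresis, fluorescence detection; fitted for increase over DMSO negative control.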

Assay [9] has as its target Nuclear receptor subfamily 1 group I member 2 (Homo sapiens) (UniProt O75469). Description: ATG_PXR_TRANS: Attagene TRANS-FACTORIAL HepG2 Assay for human Pregnane X Receptor (PXR) (AID 2283008; active means hit-call score of the fitted dose curve at least 0.9, where 1 is the maximum). The gist of the method:
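Transient HepG2 transfectants carrying multiplexed reporter transcription units; PXR activity read through a Gal4 chimera. 24 h exposure. RT-PCR/CE fluorescence; upward curve fit referenced to DMSO.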

The target of assay [10] is human Retinoic Acid Receptor gamma (RARg), RARG (gene 5916) (UniProt P13631). Kind of assay: ATG_RARg_TRANS: Attagene TRANS-FACTORIAL HepG2 Assay for human Retinoic Acid Receptor gamma (RARg) (AID 2283009; active means hit-call score of the fitted dose curve at least 0.9, where 1 is the maximum). The gist of the method: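 Transactivation of exogenous RARg-Gal4 fusion measured as reporter transcript induction after 24 h in transfected HepG2 cells. RNA reverse-transcribed, amplified, fluorescently labeled and resolved by capillary electrophoresis; increase relative to DMSO.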

For assay [11], the target named is human Peroxisome Proliferator-activated Receptor delta (PPARd), PPARD (gene 5467) (UniProt Q03181). Description: ATG_PPARd_TRANS: Attagene TRANS-FACTORIAL HepG2 Assay for human Peroxisome Proliferator-activated Receptor delta (PPARd) (AID 2283002; active means hit-call score of the fitted dose curve at least 0.9, where 1 is the maximum). The gist of the method: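 Read-out is induced reporter mRNA, quantified by RT-PCR with fluorescent labelling and capillary electrophoresis after 24 h dosing. Cells are HepG2 transiently carrying multiple GAL4-UAS reporter units driven by exogenous NR-GAL4 chimeras; DMSO serves as baseline.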

Assay [12] deals with human Retinoic Acid Receptor beta (RARb), RARB (gene 5915) (UniProt P10826). Description: ATG_RARb_TRANS: Attagene TRANS-FACTORIAL HepG2 Assay for human Retinoic Acid Receptor beta (AID 2283004; active means hit-call score of the fitted dose curve at least 0.9, where 1 is the maximum). The gist of the method: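 Induction of reporter mRNA from a chimeric RARb-Gal4 construct was measured by RT-PCR, FAM labelling, HpaI digestion and capillary electrophoresis. Measurements followed 24 h compound treatment of transiently transfected human HepG2 liver cells, with DMSO as baseline.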

Assay [13] concerns the target human RAR-related Orphan Receptor beta (RORb), RORB (gene 6096) (UniProt Q92753). Description: ATG_RORb_TRANS: Attagene TRANS-FACTORIAL HepG2 Assay for human RAR-related Orphan Receptor beta (RORb) (AID 2283010; active means hit-call score of the fitted dose curve at least 0.9, where 1 is the maximum). The gist of the method: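 Read-out is reporter mRNA induction, quantified by RT-PCR with fluorescent capillary electrophoresis, 24 h post-dose in transiently transfected HepG2 expressing exogenous NR-Gal4 chimera. Activity fitted upward versus DMSO.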

Assay [14] is described as follows: BSK_3C_uPAR: BioMAP Diversity Plus: 3C Assay for Urokinase-type plasminogen activator receptor (uPAR) Biomarker Activity (AID 2282998). The note with it: BioMAP 3C HUVEC, uPAR biomarker ELISA; actives raise or lower the signal. The essentials: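 HUVEC primary cells; 24 h post-dose; uPAR by ELISA; gain or loss of signal fitted bidirectionally vs DMSO baseline.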
In general terms: An ELISA detects its analyte on a solid surface through an enzyme-linked reagent.

Assay [15] is described as follows: BSK_3C_VCAM1: BioMAP Diversity Plus: 3C Assay for Vascular cell adhesion molecule 1 (VCAM1) Biomarker Activity (AID 2282999). The note with it: BioMAP 3C HUVEC, VCAM1 ELISA, cytokine-stimulated; actives raise or lower the signal. The gist of the method: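 Activity fitted in both directions relative to DMSO, with ELISA measurement of the surface marker on primary HUVEC (3C) at 24 h post-treatment; parallel SRB staining (0.1% SRB, TCA-fixed, 560 nm) flagged overt cytotoxicity.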

Assay [16] is described as follows: BSK_4H_Eotaxin3: BioMAP Diversity Plus: 4H Assay for Eotaxin 3 Biomarker Activity (AID 2283000).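 Further: CCL26 protein level quantified by ELISA in parallel with SRB cytotoxicity check.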 The note with it: primary human endothelial cells (HUVEC); actives raise or lower the signal. The gist of the method: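 Human umbilical vein endothelial cells (BSK_4H system) dosed with test chemical; Eotaxin-3 (CCL26) measured by ELISA 24 h after dosing. Bidirectional curve fitting relative to DMSO negative control as baseline.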

Read-out in assay [17]: Intercellular Adhesion Molecule 1 (ICAM1), ICAM1 (gene 3383)
Kind of assay: BSK_3C_ICAM1: BioMAP Diversity Plus: 3C Assay for Intercellular Adhesion Molecule 1 (ICAM1) Biomarker Activity (AID 2283003). The note with it: primary human endothelial cells (HUVEC); actives raise or lower the signal. The essentials:
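ELISA readout of ICAM1 in human umbilical vein endothelial cells in the 3C system, taken 24 h post-dose. Gain or loss of signal versus DMSO was fitted in both directions, with SRB total-protein staining run in parallel.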

A short description of assay [18]: BSK_3C_Proliferation: Cell Proliferation Assessment in the BioMAP Diversity Plus: 3C Assay (AID 2283006). The note with it: primary human endothelial cells (HUVEC). The gist of the method:
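Proliferation as total protein: sulforhodamine B (0.1%) stain of TCA-fixed subconfluent human umbilical vein endothelial cells, absorbance 560 nm, 48 h after dosing. Activity fitted in both directions against DMSO baseline.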

Structures are written as SMILES. Results filed as inconclusive are left out. Calls of active or inactive are those of the source. How the source made its calls, unless noted: active means hit-call score of the fitted dose curve at least 0.9, where 1 is the maximum; inactive means score below 0.9.

As a reminder, the AC50 is the concentration giving half of the maximal activity seen.

Chain of human Retinoic Acid Receptor gamma (RARg), RARG (gene 5916) (P13631 whole entry, looked up, the tested form may be a part): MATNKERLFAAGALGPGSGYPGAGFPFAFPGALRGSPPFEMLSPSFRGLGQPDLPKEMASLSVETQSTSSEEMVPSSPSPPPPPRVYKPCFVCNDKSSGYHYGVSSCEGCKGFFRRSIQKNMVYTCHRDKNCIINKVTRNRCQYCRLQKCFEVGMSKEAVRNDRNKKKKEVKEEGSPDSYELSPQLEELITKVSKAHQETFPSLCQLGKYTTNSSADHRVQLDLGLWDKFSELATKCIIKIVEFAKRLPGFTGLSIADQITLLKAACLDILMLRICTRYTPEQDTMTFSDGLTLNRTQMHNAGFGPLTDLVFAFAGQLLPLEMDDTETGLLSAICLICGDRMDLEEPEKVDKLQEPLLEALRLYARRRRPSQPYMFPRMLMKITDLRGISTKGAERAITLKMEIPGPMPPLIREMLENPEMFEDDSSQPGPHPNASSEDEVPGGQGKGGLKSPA
Chain of Cellular tumor antigen p53 (Homo sapiens) (P04637 whole entry, looked up): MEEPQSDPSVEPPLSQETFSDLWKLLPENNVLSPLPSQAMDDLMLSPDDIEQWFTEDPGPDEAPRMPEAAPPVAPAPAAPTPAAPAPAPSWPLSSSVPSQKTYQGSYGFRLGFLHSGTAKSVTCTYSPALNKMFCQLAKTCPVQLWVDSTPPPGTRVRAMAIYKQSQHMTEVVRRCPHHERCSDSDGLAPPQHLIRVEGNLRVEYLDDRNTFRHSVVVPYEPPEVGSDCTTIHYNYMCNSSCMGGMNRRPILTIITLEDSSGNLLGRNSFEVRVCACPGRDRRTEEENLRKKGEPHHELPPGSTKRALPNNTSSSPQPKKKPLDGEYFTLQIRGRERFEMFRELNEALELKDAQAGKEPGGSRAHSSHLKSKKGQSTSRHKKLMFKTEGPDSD
Chain of human Peroxisome Proliferator-activated Receptor alpha (PPARa), PPARA (gene 5465) (Q07869 whole entry, looked up, the tested form may be a part): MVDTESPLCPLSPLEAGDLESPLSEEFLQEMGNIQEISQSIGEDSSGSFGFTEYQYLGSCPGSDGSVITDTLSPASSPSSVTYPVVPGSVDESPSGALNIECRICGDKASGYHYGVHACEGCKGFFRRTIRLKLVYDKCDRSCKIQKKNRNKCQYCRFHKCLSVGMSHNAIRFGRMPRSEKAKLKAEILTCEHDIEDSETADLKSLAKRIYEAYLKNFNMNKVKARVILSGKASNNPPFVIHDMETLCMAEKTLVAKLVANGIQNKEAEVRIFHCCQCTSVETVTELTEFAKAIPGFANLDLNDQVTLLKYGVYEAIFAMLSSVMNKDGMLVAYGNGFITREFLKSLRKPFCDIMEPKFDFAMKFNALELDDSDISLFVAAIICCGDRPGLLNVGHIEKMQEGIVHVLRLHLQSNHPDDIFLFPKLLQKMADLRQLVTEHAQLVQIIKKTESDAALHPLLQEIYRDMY
Chain of Myc proto-oncogene protein (Homo sapiens) (P01106 whole entry, looked up, the tested form may be a part): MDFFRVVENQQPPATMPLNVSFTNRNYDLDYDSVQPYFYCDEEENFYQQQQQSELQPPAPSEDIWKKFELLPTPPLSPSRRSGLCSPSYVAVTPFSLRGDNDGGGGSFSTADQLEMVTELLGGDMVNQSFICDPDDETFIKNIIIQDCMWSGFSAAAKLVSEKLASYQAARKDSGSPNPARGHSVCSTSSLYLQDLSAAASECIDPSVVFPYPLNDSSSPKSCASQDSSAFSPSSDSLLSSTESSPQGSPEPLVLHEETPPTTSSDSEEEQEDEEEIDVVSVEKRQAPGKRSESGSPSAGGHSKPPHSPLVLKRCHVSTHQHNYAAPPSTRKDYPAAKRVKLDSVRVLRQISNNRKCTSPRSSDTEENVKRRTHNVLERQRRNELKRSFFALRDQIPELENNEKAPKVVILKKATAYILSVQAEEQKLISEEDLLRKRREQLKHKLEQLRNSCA
Chain of Nuclear receptor subfamily 1 group I member 2 (Homo sapiens) (O75469 whole entry, looked up, the tested form may be a part): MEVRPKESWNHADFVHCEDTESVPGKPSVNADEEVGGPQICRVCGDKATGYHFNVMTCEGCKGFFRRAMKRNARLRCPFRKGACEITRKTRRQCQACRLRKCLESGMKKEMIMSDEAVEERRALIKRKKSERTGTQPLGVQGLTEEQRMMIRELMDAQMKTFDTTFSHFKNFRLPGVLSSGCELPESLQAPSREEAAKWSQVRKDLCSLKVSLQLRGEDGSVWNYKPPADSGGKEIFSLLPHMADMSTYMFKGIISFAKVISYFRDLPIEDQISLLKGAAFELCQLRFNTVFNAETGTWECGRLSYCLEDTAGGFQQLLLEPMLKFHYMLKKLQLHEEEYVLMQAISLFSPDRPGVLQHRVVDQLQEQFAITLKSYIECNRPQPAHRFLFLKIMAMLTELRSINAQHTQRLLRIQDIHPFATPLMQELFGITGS
Chain of Retinoic acid receptor alpha (Homo sapiens) (P10276 whole entry, looked up, the tested form may be a part): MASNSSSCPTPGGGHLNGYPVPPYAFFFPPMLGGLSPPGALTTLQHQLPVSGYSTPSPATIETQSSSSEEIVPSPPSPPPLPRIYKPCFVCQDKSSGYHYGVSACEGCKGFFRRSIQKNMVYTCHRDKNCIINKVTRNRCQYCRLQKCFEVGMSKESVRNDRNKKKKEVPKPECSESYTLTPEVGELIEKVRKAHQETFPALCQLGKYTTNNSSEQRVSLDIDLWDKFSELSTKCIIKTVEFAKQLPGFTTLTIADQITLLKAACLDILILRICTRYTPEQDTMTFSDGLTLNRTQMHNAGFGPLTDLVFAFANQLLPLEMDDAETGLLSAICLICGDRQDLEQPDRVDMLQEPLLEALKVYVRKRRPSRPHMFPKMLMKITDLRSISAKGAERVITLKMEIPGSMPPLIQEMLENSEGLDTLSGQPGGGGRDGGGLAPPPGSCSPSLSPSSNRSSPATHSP
Chain of human Peroxisome Proliferator-activated Receptor delta (PPARd), PPARD (gene 5467) (Q03181 whole entry, looked up, the tested form may be a part): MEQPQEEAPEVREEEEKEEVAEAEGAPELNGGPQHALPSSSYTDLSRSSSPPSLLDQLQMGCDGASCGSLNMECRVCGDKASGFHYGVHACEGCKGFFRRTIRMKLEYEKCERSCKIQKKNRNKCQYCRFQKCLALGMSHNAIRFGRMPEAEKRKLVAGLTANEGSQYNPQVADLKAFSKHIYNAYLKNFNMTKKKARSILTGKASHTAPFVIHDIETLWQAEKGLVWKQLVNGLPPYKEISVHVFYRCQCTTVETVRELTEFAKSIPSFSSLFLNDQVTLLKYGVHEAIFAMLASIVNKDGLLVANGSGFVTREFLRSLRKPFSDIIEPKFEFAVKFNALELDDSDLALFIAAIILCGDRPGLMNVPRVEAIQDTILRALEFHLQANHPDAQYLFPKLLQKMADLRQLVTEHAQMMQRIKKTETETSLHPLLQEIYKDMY
Chain of Peroxisome proliferator-activated receptor gamma (Homo sapiens) (P37231 whole entry, looked up): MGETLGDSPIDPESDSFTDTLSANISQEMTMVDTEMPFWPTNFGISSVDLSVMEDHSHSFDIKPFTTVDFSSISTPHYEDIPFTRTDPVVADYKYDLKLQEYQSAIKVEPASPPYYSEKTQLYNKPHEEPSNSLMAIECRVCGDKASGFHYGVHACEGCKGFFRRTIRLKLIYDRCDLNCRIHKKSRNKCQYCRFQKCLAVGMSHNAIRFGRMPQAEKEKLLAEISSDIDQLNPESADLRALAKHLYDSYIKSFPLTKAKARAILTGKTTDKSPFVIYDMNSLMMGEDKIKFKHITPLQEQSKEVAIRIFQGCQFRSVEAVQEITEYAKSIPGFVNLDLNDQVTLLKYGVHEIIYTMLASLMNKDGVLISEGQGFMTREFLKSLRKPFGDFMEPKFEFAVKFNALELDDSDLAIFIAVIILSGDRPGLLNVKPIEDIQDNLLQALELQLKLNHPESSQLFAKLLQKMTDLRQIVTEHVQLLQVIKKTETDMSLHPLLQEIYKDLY
Chain of human RAR-related Orphan Receptor beta (RORb), RORB (gene 6096) (Q92753 whole entry, looked up, the tested form may be a part): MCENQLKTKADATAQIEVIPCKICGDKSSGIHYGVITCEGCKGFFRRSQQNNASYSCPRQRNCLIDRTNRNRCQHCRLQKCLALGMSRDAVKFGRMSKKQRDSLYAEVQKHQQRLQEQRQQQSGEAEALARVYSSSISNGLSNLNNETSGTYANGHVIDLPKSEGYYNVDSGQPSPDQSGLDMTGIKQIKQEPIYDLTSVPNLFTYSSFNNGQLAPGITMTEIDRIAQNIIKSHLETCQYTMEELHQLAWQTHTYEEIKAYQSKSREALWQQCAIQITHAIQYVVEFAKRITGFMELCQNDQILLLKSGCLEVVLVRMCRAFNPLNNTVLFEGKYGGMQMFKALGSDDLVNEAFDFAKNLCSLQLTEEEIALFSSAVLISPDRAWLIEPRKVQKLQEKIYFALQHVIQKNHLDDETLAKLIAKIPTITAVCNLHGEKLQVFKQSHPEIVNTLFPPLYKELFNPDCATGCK
Chain of human Retinoic Acid Receptor beta (RARb), RARB (gene 5915) (P10826 whole entry, looked up, the tested form may be a part): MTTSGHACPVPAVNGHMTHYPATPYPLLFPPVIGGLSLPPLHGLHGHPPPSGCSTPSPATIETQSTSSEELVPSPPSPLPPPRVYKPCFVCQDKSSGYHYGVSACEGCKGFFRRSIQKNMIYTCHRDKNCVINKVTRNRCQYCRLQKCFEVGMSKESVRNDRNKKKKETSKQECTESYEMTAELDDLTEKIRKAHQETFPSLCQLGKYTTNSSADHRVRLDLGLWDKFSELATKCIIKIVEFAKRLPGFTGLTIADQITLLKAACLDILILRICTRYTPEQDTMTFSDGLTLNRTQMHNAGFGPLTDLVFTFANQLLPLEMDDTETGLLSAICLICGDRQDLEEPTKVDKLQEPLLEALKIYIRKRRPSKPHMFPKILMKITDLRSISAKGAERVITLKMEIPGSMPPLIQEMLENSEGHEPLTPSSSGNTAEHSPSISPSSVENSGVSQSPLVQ

Turning to `CC(C)(Oc1ccc(C2CC2(Cl)Cl)cc1)C(=O)O` (configuration not stated), the result in assay [1], in [2], in [3], in assay [4], in assay [5] and in [7] was inactive. Also, the call in [9] and in assay [10] was inactive. For the same compound, the AC50 in [6] was 0.975 µM (active); in [8], 30.6 µM (active).

Regarding `CCCCCCCCCCCCCCCC[n+]1ccccc1`, the result in [1], in assay [3], in [4], in [6], in assay [11] and in assay [12] was inactive. Also, the call in assay [7], in assay [8], in assay [9] and in assay [10] was inactive. The figures for the AC50 in assay [2] and in assay [5] were 20 µM (active) and 20.4 µM (active), respectively.

With `O=C(c1ccccc1)c1ccc(O)c(O)c1O`, the compound was called inactive in [1], in [2], in assay [4], in assay [5], in assay [6] and in [11]. The compound was classed as inactive in [7] and in assay [13]. Further, the AC50 in assay [3] is 61.6 µM (active); in [8], 47 µM (active); in assay [9] it was 24 µM (active).

As to `Nc1nc2ccccc2[nH]1`, the outcome in [1], in assay [2], in [3], in assay [4], in assay [5] and in [6] was inactive. Further, the outcome in assay [12], in assay [8] and in assay [9] was inactive.

For `C=C[Si](OC(C)=O)(OC(C)=O)OC(C)=O`, the compound was called inactive in [1], in [2], in assay [3], in [4], in assay [5] and in assay [14]. The outcome in assay [15], in assay [16], in [11], in assay [17], in assay [7] and in [18] was inactive. In addition, the compound was called inactive in [10] and in assay [13]. Also, in [9], the AC50 was 4.82 µM (active).
